# Where a name gives a salt, the structure may show the parent alone. ± gives the standard error. In all, about 1,300 compounds went through this assay and about 130 (10%) showed an effect of 50% or more. The sample as a whole holds a higher share of strong results than the screen did.
# Tested on: Trichoderma virens ATCC 9645
# Experiment: growth yield (OD600) with compound + IPBC relative to untreated control; higher = less growth inhibition
# Conditions: compound concentration: 100 uM, IPBC concentration: 200 ng/ml
# Summary of the method: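 A biocide at 200 ng ml^−1 was co-applied to some wells, and library compounds were present in all test wells at 100 μM final. The wells held 100 μl of Trichoderma virens ATCC 9645 spores at 15,000 spores ml^−1 in potato dextrose broth, grown at 30 °C in 96-well plates, with OD600 read at 40 h and 72 h. Results are relative growth against the control without either agent, averaged across duplicate screens.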
SMILES,growth yield (40 h),growth yield (72 h)
COCC1=C(C(=O)OC(C)OC(=O)OC(C)C)N2C(=O)[C@@H](NC(=O)/C(=N\OC)c3csc(N)n3)[C@H]2SC1 (stereo partly specified) [Cefpodoxime proxetil] + CCCCNC(=O)OCC#CI [3-iodo-2-propynyl butylcarbamate (IPBC)],121 ± 3.5%,113.6 ± 0.94%
C[C@]12C=CC(=O)C=C1CC[C@H]1[C@@H]3C[C@@H](O)[C@](O)(C(=O)CO)[C@@]3(C)C[C@H](O)[C@@]12F [Triamcinolone] + CCCCNC(=O)OCC#CI [3-iodo-2-propynyl butylcarbamate (IPBC)],98.3 ± 3%,97.5 ± 1.9%
O=C1[C@H]2CCCC[C@H]2C(=O)N1CCCCN1CCN(c2nsc3ccccc23)CC1 [Perospirone] + CCCCNC(=O)OCC#CI [3-iodo-2-propynyl butylcarbamate (IPBC)],79.4 ± 0.95%,88.41 ± 0.32%
Nc1cc(N2CCCCC2)nc(N)[n+]1[O-] [Minoxidil] + CCCCNC(=O)OCC#CI [3-iodo-2-propynyl butylcarbamate (IPBC)],90.1 ± 2.1%,93.5 ± 1.7%
CN1C[C@H](CNC(=O)OCc2ccccc2)C[C@@H]2c3cccc4c3c(cn4C)C[C@H]21 [Metergoline] + CCCCNC(=O)OCC#CI [3-iodo-2-propynyl butylcarbamate (IPBC)],45.4 ± 15%,112 ± 9.5%
COC(=O)[C@@H]1[C@H]2C[C@H]3c4[nH]c5ccccc5c4CCN3C[C@@H]2CC[C@@H]1O [Yohimbine hydrochloride] + CCCCNC(=O)OCC#CI [3-iodo-2-propynyl butylcarbamate (IPBC)],82.4 ± 1.1%,89.25 ± 0.73%
CC(C)c1nc(CN(C)C(=O)N[C@H](C(=O)N[C@@H](Cc2ccccc2)C[C@H](O)[C@H](Cc2ccccc2)NC(=O)OCc2cncs2)C(C)C)cs1 [Ritonavir] + CCCCNC(=O)OCC#CI [3-iodo-2-propynyl butylcarbamate (IPBC)],119 ± 1.6%,119 ± 1.5%
CN1C[C@H](C(=O)N[C@]2(C)O[C@@]3(O)[C@@H]4CCCN4C(=O)[C@H](Cc4ccccc4)N3C2=O)C[C@@H]2c3cccc4[nH]cc(c34)C[C@H]21 [Dihydroergotamine tartrate] + CCCCNC(=O)OCC#CI [3-iodo-2-propynyl butylcarbamate (IPBC)],105 ± 5.2%,107 ± 2.3%
C[C@@H]1C[C@H]2[C@@H]3C[C@H](F)C4=CC(=O)C=C[C@]4(C)[C@@]3(F)[C@@H](O)C[C@]2(C)[C@@]1(O)C(=O)COC(=O)C(C)(C)C [Flumethasone pivalate] + CCCCNC(=O)OCC#CI [3-iodo-2-propynyl butylcarbamate (IPBC)],90.9 ± 2.5%,90.3 ± 2%
CC(N/C(=N\C#N)Nc1ccncc1)C(C)(C)C (stereo unspecified) [Pinacidil] + CCCCNC(=O)OCC#CI [3-iodo-2-propynyl butylcarbamate (IPBC)],97.7 ± 5.9%,102 ± 2.9%
O=C(O)CCC(=O)c1ccc(-c2ccccc2)cc1 [Fenbufen] + CCCCNC(=O)OCC#CI [3-iodo-2-propynyl butylcarbamate (IPBC)],71.5 ± 2.9%,92.2 ± 1.8%
CCCCc1cc2ccccc2c(OCCN(C)C)n1 [Dimethisoquin hydrochloride] + CCCCNC(=O)OCC#CI [3-iodo-2-propynyl butylcarbamate (IPBC)],52.1 ± 0.64%,82.64 ± 0.42%
CCSc1ccc2c(c1)N(CCCN1CCN(C)CC1)c1ccccc1S2 [Thiethylperazine dimalate] + CCCCNC(=O)OCC#CI [3-iodo-2-propynyl butylcarbamate (IPBC)],4.45 ± 0.32%,3.25 ± 0.1%
CN(CCCN1c2ccccc2CCc2ccccc21)CC(=O)c1ccc(Cl)cc1 [Lofepramine] + CCCCNC(=O)OCC#CI [3-iodo-2-propynyl butylcarbamate (IPBC)],78.31 ± 0.48%,91.7 ± 1.3%
CO[C@]12C[C@@H](COC(=O)c3cncc(Br)c3)CN(C)[C@@H]1Cc1cn(C)c3cccc2c13 [Nicergoline] + CCCCNC(=O)OCC#CI [3-iodo-2-propynyl butylcarbamate (IPBC)],74.2 ± 8.4%,93 ± 5.3%
COc1ccc(-c2cc(=S)ss2)cc1 [Anethole-trithione] + CCCCNC(=O)OCC#CI [3-iodo-2-propynyl butylcarbamate (IPBC)],77 ± 1.8%,74.9%
C[C@]12CC[C@H](O)C[C@H]1CC[C@@H]1[C@@H]2C[C@@H](O)[C@]2(C)[C@@H](C3=CC(=O)OC3)CC[C@]12O [Digoxigenin] + CCCCNC(=O)OCC#CI [3-iodo-2-propynyl butylcarbamate (IPBC)],86.6 ± 2.7%,90.72 ± 0.32%
CCN(CC)C(C)CN1c2ccccc2Sc2ccccc21 (stereo unspecified) [Ethopropazine hydrochloride] + CCCCNC(=O)OCC#CI [3-iodo-2-propynyl butylcarbamate (IPBC)],72.4 ± 3.8%,89.2 ± 1.6%
N=C(N)NC(=O)Cc1c(Cl)cccc1Cl [Guanfacine hydrochloride] + CCCCNC(=O)OCC#CI [3-iodo-2-propynyl butylcarbamate (IPBC)],79.9 ± 4.3%,90.7 ± 3.7%
CCN[C@H]1CN(CCCOC)S(=O)(=O)c2sc(S(N)(=O)=O)cc21 [Brinzolamide] + CCCCNC(=O)OCC#CI [3-iodo-2-propynyl butylcarbamate (IPBC)],76.1 ± 0.79%,86.31 ± 0.32%
Nc1nc2[nH]cc(CCc3ccc(C(=O)N[C@@H](CCC(=O)O)C(=O)O)cc3)c2c(=O)[nH]1 [Pemetrexed disodium] + CCCCNC(=O)OCC#CI [3-iodo-2-propynyl butylcarbamate (IPBC)],94.8 ± 7.2%,94 ± 4%
CC(CN1c2ccccc2Sc2ccccc21)N(C)C (stereo unspecified) [Promethazine hydrochloride] + CCCCNC(=O)OCC#CI [3-iodo-2-propynyl butylcarbamate (IPBC)],78.2 ± 1.9%,94.3 ± 4.1%
CCC[C@@H]1C[C@@H](C(=O)N[C@@H]([C@H]2O[C@H](SC)[C@H](O)[C@@H](O)[C@H]2O)[C@@H](C)O)N(C)C1 [Lincomycin hydrochloride] + CCCCNC(=O)OCC#CI [3-iodo-2-propynyl butylcarbamate (IPBC)],85.8 ± 3.5%,94.6 ± 2.3%

# — the supplement of paper PMC8007513
